PubChem BioAssay (NCI)
Several values for one entry are separate records, joined by “and”; a condition that tells them apart may be missing. Equal entries are not always repeated. About 83,000 compounds went through this panel and 20% of them were active in at least one assay; those are over-represented in the sample as a whole.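 Negative percent growth values reflect cell death: -40 means 40% of the cells present at the start died, and -100 means all died.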 Activity calls are given as the source filed them. Rule for the calls: active = growth percent below 10; inactive = the rest.

test system: UACC-62 melanoma; test: NCI-60 one-dose screen, 48 h (100 = growth as untreated, 0 = no growth, -100 = all killed); conditions: 10 µM unless noted

Row | Structure (SMILES) | growth
1 | COc1ccc2nc(N/N=C/c3ccc(C)s3)cc(C)c2c1 | -97.7% [100 µM] (active) and -100% [100 µM] (active)
2 | COc1cc(C)c2c(c1C=O)Oc1c(c(C)c(O)c3c1C(O)OC3=O)OC2=O (centres undefined) | -82.4% [100 µM] (active) and 98.2% [100 µM] (inactive)
3 | COC(=O)C(/C(=N/NC(N)=O)C(=O)Nc1ccc(C)cc1)c1nc2ccc([N+](=O)[O-])cc2[nH]c1=O (centres undefined) | 61.4% [100 µM] (inactive) and 23.2% [100 µM] (inactive)
4 | CC(=O)C1=C(C)N2C(=NC3=C(CCc4ccccc43)C2c2ccc(Cl)cc2)S1 (centres undefined) | 48.8% [100 µM] (inactive) and 14.3% [100 µM] (inactive)
